D1 agonist: Allosteric Agonists of the Human D1 Dopamine Receptor: qHTS | D(1A) dopamine receptor (Homo sapiens), P21728 | activation, % at 2 µM | HEK293 T-REx D1 cells, calcium flux, agonist mode | hit rate 1% among 360,000; in the data active = activation above about 30%; also: 0% is about no effect
Target sequence (P21728 whole entry, looked up): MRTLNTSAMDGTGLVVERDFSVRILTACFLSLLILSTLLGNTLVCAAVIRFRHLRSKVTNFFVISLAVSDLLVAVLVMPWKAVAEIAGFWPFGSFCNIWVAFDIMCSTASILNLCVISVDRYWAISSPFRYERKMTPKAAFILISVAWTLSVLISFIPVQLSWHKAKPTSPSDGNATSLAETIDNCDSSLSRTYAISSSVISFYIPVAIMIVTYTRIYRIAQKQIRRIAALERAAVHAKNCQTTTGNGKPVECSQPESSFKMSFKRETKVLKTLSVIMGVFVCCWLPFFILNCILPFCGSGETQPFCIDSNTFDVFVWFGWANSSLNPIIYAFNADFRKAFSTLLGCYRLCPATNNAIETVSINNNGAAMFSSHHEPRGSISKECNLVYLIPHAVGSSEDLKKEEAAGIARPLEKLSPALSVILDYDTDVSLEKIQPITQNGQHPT
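Inducible HEK293 T-REx D1 cells, force-coupled to calcium signalling, were plated at 4000 cells/well with tetracycline and held overnight at 30 C. After no-wash calcium dye loading, compound-evoked calcium rise over 180 s flagged agonists.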
D3 ag: qHTS of D3 Dopamine Receptor Agonist: qHTS; D3R DiscoveRx beta-arrestin cells, luminescence, 90 min; hit rate 0.58% among 410,000; D(3) dopamine receptor (Homo sapiens), P35462; max activation, %; in the data active = max activation above about 30%; also: 0% is about no effect
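Cells at 1500/well, incubated overnight, then treated with pinned compounds (dopamine as control) for 90 min at 37 degrees C. DiscoveRx reagent added for 30 - 60 minutes at room temperature; luminescence read.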
D1 antag: Antagonist of Human D 1 Dopamine Receptor: qHTS. HEK293 TREx D1 cells, calcium flux, dopamine EC80; hits give low values. activity change, negative = inhibition, % at 10 µM. hit rate 3.2% among 360,000. D(1A) dopamine receptor (Homo sapiens), P21728; in the data active = activity change below about -30%; also: % is scaled to controls: 0 for no effect and ±100 for the full control effect
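Tetracycline-induced HEK293 Trex D1 cells, force-coupled to calcium, dye-loaded; compounds added and read 180 s, then EC80 dopamine added and calcium flux tracked kinetically another 180 s.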
D1 potentiator: Potentiators of Human D1 Dopamine Receptor: qHTS. D(1A) dopamine receptor (Homo sapiens), P21728. HEK293 TREx D1 cells, calcium flux, dopamine EC20 potentiation. potentiation, % at 10 µM. hit rate 0.036% among 360,000. AID 504651, 2011; in the data active = potentiation above about 30%; also: 0% is about no effect
D3 antag: qHTS of D3 Dopamine Receptor Antagonist: qHTS; D(3) dopamine receptor (Homo sapiens), P35462; D3R cells, DiscoveRx beta-arrestin luminescence, antagonist mode; hits give low values; max response, negative = inhibition, %; hit rate 2.5% among 360,000; AID 652054, 2013; in the data active = max response below about -50%; inconclusive = no clear call, values can overlap the other calls; also: % is scaled to controls: 0 for no effect and ±100 for the full control effect
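Cells expressing the human receptor were seeded at 1500 cells/well, incubated overnight at 37 degrees C in 5% CO2, then exposed to library compounds with dopamine controls for 90 minutes at 37 degrees C before luminescent detection.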
* = called active by the depositor; ? = inconclusive; . = not tested or not shown. This is a sample that favours compounds with a hit; in the whole collection about 6.1% have one here.

SMILES	D1 agonist	D3 ag	D1 antag	D1 potentiator	D3 antag
CCCOC(=O)c1cccc(Nc2nc(C(=O)OCC)nc3ccccc23)c1	-0.3	1.8	5.0	-1.9	.
CC(C)(C)OC(=O)NCc1nnc(-c2cc3ccccc3[nH]2)s1	-0.2	.	-3.7	-6.0	.
O=C(NCCS(=O)(=O)N1CCC2(CC1)OCCO2)c1ccc(F)cc1	1.3	-4.8	-1.0	-3.0	10.4
CC1CCc2nc(NC(=O)CN3CCN(c4ccccc4)CC3)sc2C1 (centres undefined)	-1.5	-8.9	9.5	-8.0	10.9
Cc1nc(-c2ccccc2)sc1C(=O)CSc1ccc(Cl)cc1	9.6	-0.2	-3.8	-1.8	-4.9
NS(=O)(=O)c1ccc(Oc2ccc(S(N)(=O)=O)cc2)cc1	12.0	5.0	6.1	-10.1	-9.2
CC(C)c1ccc(-c2csc3ncnc(N4CCN(C)CC4)c23)cc1	2.6	-34.0	4.6	-6.2	-71.5*
CCOc1ccc(CNC(=O)C2CCCN(S(=O)(=O)N(C)c3ccc(F)cc3)C2)cc1OC (centres undefined)	34.5*	5.4	-26.6	-5.5	.
N#Cc1ccc(NC(=O)Nc2cccc(C#N)c2)cc1	32.2*	0.4	-63.1*	-13.2	-2.6
Cc1ccc(Sc2ccc(CN3CCCC3)cc2[N+](=O)[O-])cc1	3.1	-20.0	20.6	1.5	-79.4*
CC1CCCCN1CCCNC(=O)c1ccc(Br)cc1 (centres undefined)	7.6	-30.5	-5.0	-2.5	-65.0*
Cc1ccc(NC(=O)c2c(C)nc3sc(C(=O)Nc4ccc(F)cc4)c(N)c3c2-c2ccccc2Cl)c(C)c1	5.2	8.9	-39.0*	1.2	.
Cc1onc(-c2ccccc2Cl)c1C(=O)N1CCCCC1C (centres undefined)	1.6	-9.6	1.0	-3.6	-5.6
COc1ccc(OCC#CCNC(C)(C)C)cc1	2.4	-4.1	-1.4	-1.9	-68.8*
O=C(NCCC1=CCCCC1)C(c1ccccc1)c1ccccc1	4.6	-0.4	-33.2*	-8.3	-17.1
O=C(NCCC(=O)N1CCN(Cc2c(F)cccc2Cl)CC1)c1ccc(Cl)cc1	0.6	64.6*	-6.6	-4.8	-4.1
COc1ccc(Nc2sc(C(=O)c3ccc(Cl)cc3)c(N)c2C(=O)Nc2ccccc2OC)cc1	77.9*	-2.4	-50.2*	2.1	-60.5*
N#C/C(=C/c1ccc(N2CCCCC2)o1)C(=O)Nc1ccc2ccccc2c1	312.9*	6.1	-37.6*	-7.6	-14.7
Cc1cccc(/C=N/NC(=O)C2CCCNC2=O)c1 (centres undefined)	2.4	7.6	-84.5*	-4.3	2.1
Cc1cc(C)cc(N2CCn3c2nc2c3c(=O)n(Cc3ccc(Cl)cc3)c(=O)n2C)c1	-1.1	-4.1	3.7	0.1	.
CCN(CC)S(=O)(=O)c1ccc(N=NC2=C(O)CCCC2=O)cc1	1.3	0.5	-11.8	1.9	-9.3
COCCCNc1nc2c(c(=O)[nH]c(=O)n2C)n1CCCc1ccccc1	0.6	-2.0	-2.0	-2.9	-4.6
COc1cccc(OC)c1OCCCCN1CCCC1	3.1	-15.7	-3.8	-3.1	0.0
CCN(CC)C(=O)c1cccc(NC(=O)C2CCN(C(=O)c3cccs3)CC2)c1	.	0.0	.	.	-19.6
COCCNC(=S)N1CCN(c2nc(-c3ccc(F)cc3)cs2)CC1	3.4	-0.7	-34.2*	-16.1	-1.7
COc1cc2[nH]c(=O)n(CCC(=O)N3CCN(c4ccc(Cl)cc4)CC3)c(=O)c2cc1OC	2.2	-18.2	-3.4	0.1	.
O=C(Cn1cc(SCc2ccc(F)cc2)c2ccccc21)N1CCCC1	5.6	-24.0	-30.1*	-5.2	.
COC(=O)C1(C(=O)OC)C[C@H](c2ccc(OC)cc2)N(Cc2ccccc2OC)[C@@H]1c1cccs1	.	-0.8	.	.	7.2
Cn1ccsc1=NC(=O)c1ccccc1OC(F)F	0.0	0.7	-36.1*	-8.3	11.3
